Assay outcomes as filed in PubChem BioAssay.
In the library only some 11% were active in any assay of this set; here they are far more common.
FBPA coupling cs – inhibits coupling enzyme system, counter-screen for aldolase hits | actives 0.67% (n = 290,000) | activity change, negative = inhibition, % at 58.2 µM, hits read low | coupling enzyme system counterscreen, AmpLite Red fluorescence; in the data active means activity change below about -30%
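Compounds tested against the coupling enzymes alone at 57.5 uM final; readout was AmpLite Red fluorescence (525/598 nm) after 20 min at RT.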
Tau fibril FP – blocks human tau fibril formation measured by polarization; P10636; K18 P301L tau heparin fibrillization, Alexa594 FP, 6 h; Potency, µM (series often up to 57.7 µM), without a hit: at the highest dose activity, negative = inhibition, hits mostly inhibitors; actives 0.39% (n = 280,000); AID 1468; further: potency means the concentration at half of the fitted maximal effect; nearly all actives have a fitted effect of over 55% in size
Target sequence (P10636 561-689 P618L limits assumed): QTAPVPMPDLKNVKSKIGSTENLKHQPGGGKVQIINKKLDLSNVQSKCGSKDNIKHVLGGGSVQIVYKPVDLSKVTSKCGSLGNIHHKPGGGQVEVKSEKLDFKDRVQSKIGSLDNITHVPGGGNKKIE
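Human K18 P301L fragment (15 uM unlabeled plus 0.24 uM Alexa 594-labeled) in 100 mM sodium acetate pH 7 with compound, aggregation induced by 20 uM heparin for 6 hr at 37 C. ThT (30 uM) added for 1 hr, then Alexa 594 FP read.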
G9a inh – blocks human histone lysine methyltransferase G9a; Potency, µM (highest dose often 102 µM), inactives show at the highest dose activity, negative = inhibition, hits mostly inhibitors; G9a H3K9 monomethylation, AlphaScreen, 2 h; actives 8.8% (n = 350,000); further: potency means the concentration at half of the fitted maximal effect; nearly all actives have a fitted effect of over 75% in size
Target sequence (Q96KQ7 913-1193 limits assumed): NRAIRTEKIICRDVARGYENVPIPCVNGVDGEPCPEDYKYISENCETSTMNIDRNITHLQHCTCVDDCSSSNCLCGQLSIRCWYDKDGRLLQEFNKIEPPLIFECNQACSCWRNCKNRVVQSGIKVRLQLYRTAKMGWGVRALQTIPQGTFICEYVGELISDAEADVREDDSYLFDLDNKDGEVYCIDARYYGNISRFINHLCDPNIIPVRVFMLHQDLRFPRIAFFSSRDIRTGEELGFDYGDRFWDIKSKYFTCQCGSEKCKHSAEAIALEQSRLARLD
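Compounds were preincubated with 20 nM G9a for 15 min, after which biotinylated H3K9 peptide (500 nM) and SAM (20 uM) started a 2 h room-temperature reaction. Monomethylated product was quantified by antibody-based AlphaScreen chemiluminescence.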
Tau ThT inhib – tau fibrillization inhibition (ThT binding). P10636. recombinant tau K18 P301L, heparin-induced fibrillization, ThT fluorescence. Potency, µM (titrated, usually from 57.4 µM), inactives show at the top dose activity, negative = inhibition, usual class: inhibitors. actives 2.1% (n = 270,000); further: potency means the concentration at half of the fitted maximal effect; nearly all actives have a fitted effect of over 55% in size
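Heparin-induced fibrillization of the P301L-mutant K18 repeat-domain fragment of human tau was followed by ThT binding in quantitative high-throughput format.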
Sfp PPTase inh – Sfp phosphopantetheinyl transferase inhibition; Potency, µM, for the others: largest response in the series, negative = inhibition, actives largely listed as inhibitors; actives 3.5% (n = 310,000); Biochemical Sfp PPTase activity, qHTS;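 further: the enzyme is Sfp with the accession as filed and its product quenches rhodamine fluorescence; potency means the concentration at half of the fitted maximal effect; 0% = enzyme reaction without inhibitor and -100% = no enzyme wells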
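Step 1, compound plus 15 nM Sfp-PPTase, 15 min, room temperature. Step 2, add rhodamine-CoA (5 uM) and BHQ-2-YbbR (12.5 uM). Step 3, read 525/598 nm fluorescence at 0 and 30 min.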
Tau fluor counter – counter-screen for tau fibril formation inhibitors | Potency, µM (series often up to 57.7 µM), inactives show at the highest dose activity change, negative = decrease | AID 1463 | actives 0.93% (n = 280,000) | tau K18 P301L Alexa594 fluorescence, heparin fibrillization; further: potency means the concentration at half of the fitted maximal effect; nearly all actives have a fitted effect of over 55% in size
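Human tau K18 P301L (15 uM unlabeled, 0.24 uM Alexa 594-labeled) in 100 mM sodium acetate pH 7 with 20 uM heparin, 6 hr at 37 C. ThT 30 uM added, 1 hr ambient; Alexa 594 FP and total fluorescence read at 555/632 nm.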
Numbers without * were called inactive; ? = inconclusive; . = no result given; ! = not confirmed by another sample; [ ] = another dose, or the depositor's remark. Unless noted, the call rests on the fitted dose curve; in most records, active means well fitted curve in the direction sought with a large enough effect; inconclusive means small, poorly fitted or top-dose-only effect, or another doubt; inactive means no such curve, though single readings can be large; an effect the other way counts as inactive or inconclusive. Unless noted, on the % scale 0 is the no-effect control and ±100 the full control effect.

SMILES | FBPA coupling cs | Tau fibril FP | G9a inh | Tau ThT inhib | Sfp PPTase inh | Tau fluor counter
Cc1ccc(Cn2c(C(=O)NCc3ccccc3Cl)cc3sccc32)cc1 | . | -10% | ? | -6% | . | -29%
COc1cccc(Nc2ncc3ncc(=O)n(C)c3n2)c1 | -1 | . | 15%[0.501 µM] | . | 7% | .
COc1ccc(S(=O)(=O)Nc2ccc(N3CCOCC3)cc2)cc1[N+](=O)[O-] | -2 | 8% | 45µM* | -15% | -17% | -24%
O=C(N/N=C/C=C\c1ccco1)c1cccnc1 | -14 | ? | 28µM* | ? | 32µM* | -18%
COc1ccc(CCNc2ccc(S(=O)(=O)N3CCN(C)CC3)cc2[N+](=O)[O-])cc1 | . | . | 50µM* | . | . | .
O=Cc1cc(N=Nc2cccc(C(=O)O)c2)ccc1O | 21 | -8% | ? | 4µM* | -7% | -13%
COc1cccc(NC(=O)CCSc2nc(-c3ccco3)cc(C(F)(F)F)n2)c1 | . | ? | 5%[59 µM] | -8% | . | ?
COc1ccc(C(=O)Nc2ccc3c(c2)C(=O)N(C)C3=O)cc1OC | -15 | . | 7% | . | 12% | .
COc1ccc(N2C(=O)CC(Sc3nc4ccccc4s3)C2=O)cc1OC (centres undefined) | 6 | 1% | 32µM* | ? | -23% | -14%
COc1ccc(CN(C)CC(=O)Nc2ccc(Cl)cc2C(F)(F)F)c(OC)c1 | 0 | -5% | 25µM* | -10% | ? | -11%
CCCCn1c(N)c(N(CCOC)C(=O)COC(=O)c2cc(CC)c(C)s2)c(=O)[nH]c1=O | . | . | 1%[0.501 µM] | . | . | .
CN(CC(=O)Nc1ccc(Cl)c(C(F)(F)F)c1)C(=O)/C=C/c1ccco1 | 0 | ? | -14% | -4% | -22% | -16%
CCCN(CCC)CCCNC(=S)Nc1ccc2nc(N3CCN(CC)CC3)cc(C)c2c1 | -1 | -2% | 50µM* | -9% | -5% | -14%
COc1ccc(Nc2ccnc3ccccc23)cc1 | -1 | -1% | -38%[59 µM] | 5% | -12% | 0%
O=C(O)COc1ccccc1/C=N/NC(=O)c1cc(-c2ccc(Cl)cc2)nc2ccccc12 | 1 | 3% | ? | -14% | -8% | -25%
CCNc1ncc2nc(CCc3ccccc3)c(=O)n(Cc3ccc(F)cc3)c2n1 | 1 | . | 7%[0.501 µM] | . | 24% | .
OC(C#CCN1CCOCC1)(c1ccccc1)C1CC1 (centres undefined) | 2 | -2% | 45µM* | -11% | -8% | -8%
Nc1cc(=O)[nH]c(SCC(=O)Nc2cc(S(=O)(=O)N3CCCCC3)ccc2Cl)n1 | . | . | -7%[12.7 µM] | . | . | .
Cc1ccccc1CN1c2ccccc2-c2nc(SCC(=O)NCCc3ccccc3)ncc2S1(=O)=O | . | ? | 2%[59 µM] | 9% | . | -21%
CC1=NN(C(N)=S)C(=O)C1N=Nc1ccccc1C(=O)O (centres undefined) | 1 | . | 6% | . | 10% | .
CC/C(C)=N/Nc1ccc(S(=O)(=O)N2CCCC2)cc1[N+](=O)[O-] | -1 | -1% | 18µM* | ? | -9% | -24%
CC(C)NC(=O)c1ccc(-n2c(-c3ccccc3)cc3c2CCCCC3)cc1 | . | 13µM* | 1%[59 µM] | 9% | . | ?
CCOC(=O)N1CCc2c(sc(NCc3cc(OC)ccc3OC)c2C(=O)Nc2cc(OC)ccc2OC)C1 | . | 2% | 7.1µM* | ? | . | ?
O=C1C(Nc2ccccc2)=C(NS(=O)(=O)c2ccccc2)C(=O)c2ccccc21 | -28 | -6% | -8%[59 µM] | ? | -2% | -28%
CC12CCC3C(CCC4CC(O)CCC43C)C1CC=C2c1ccccc1 (centres undefined) | -1 | . | . | . | 7% | .
SMILES | FBPA coupling cs | Tau fibril FP | G9a inh | Tau ThT inhib | Sfp PPTase inh | Tau fluor counter
N#Cc1ccccc1NC(=O)CN1C(=O)NC(Cc2c[nH]c3ccccc23)C1=O (centres undefined) | . | . | 10µM* | . | . | .
CCn1c(SCC(=O)c2ccc3c(c2)OCCO3)nnc1C(C)C | 2 | 3% | 45µM* | -8% | ? | 8%
CCN1c2ccccc2-c2nc(SCC(=O)Nc3cccc(C(F)(F)F)c3)ncc2S1(=O)=O | . | 28µM* | -3%[59 µM] | 13% | . | ?
O=[N+]([O-])c1ccc(Nc2ccc(Cl)cc2)nc1 | 3 | -3% | 8% | -6% | 16% | -6%
N=C1/C(=C\c2ccc(-c3cc(Cl)cc(Cl)c3)o2)C(=O)N=C2SC=C(c3ccccc3)N12 | -1 | 5% | -8% | 4µM* | -5% | -25%
COc1cc(Cl)c(C)cc1NC(=O)Cn1ncc2c(=O)oc3ccccc3c21 | . | -4% | ? | -8% | . | -16%
CCOC(=O)CSc1nnc(CSc2nc(N)c3c(C)c(C)sc3n2)n1-c1ccccc1 | 2 | 1% | 45µM* | -14% | 3% | -9%
COc1ccc(CNC(=O)C2CCN(S(=O)(=O)N3CCCC3)CC2)c(OC)c1 | 2 | . | 8% | . | 16% | .
Cc1ccccc1-c1noc(-c2cc(C(C)C)[nH]n2)n1 | . | -6% | 5%[59 µM] | ? | . | -28%
CC(C)(C)C(=O)N1CCN(c2ccc([N+](=O)[O-])c(NCc3cccnc3)c2)CC1 | 0 | 1% | 14%[59 µM] | ? | 1% | 4%
CC(C)COc1cccc(C(=O)NC(=S)NCc2cccnc2)c1 | 1 | 5% | 45µM* | ? | 11% | -21%
COc1cc(Nc2ccccn2)cc(C(=O)Nc2cccc(C(F)(F)F)c2)c1 | 1 | -13% | 15%[12.7 µM] | -17% | 11% | 14µM*[quencher]
Cc1ccc(-c2nc(CSc3nnc(C)n4c3cc3occc34)c(C)o2)cc1 | . | 10% | -4%[59 µM] | -3% | . | 0%
CCOc1ccc(Cl)cc1/C=C1/C(=O)ON=C1C | 0 | . | ? | . | 50µM* | .
O=C1C(=C2CCCCC2)SC(=S)N1Cc1ccco1 | 0 | ? | 35µM* | 25µM* | 40µM* | -21%
COc1ccc(C(=O)NC(=S)NCc2ccco2)cc1Br | . | . | ? | . | -15% | .
COc1ccc([C@H]2CC(=O)C=C(c3ccccc3OC)C2)cc1OC | . | . | -9%[2.33 µM] | . | . | .
CCn1c(-c2ccccc2)c[nH]c1=S | -3 | 3% | ? | 1% | -23% | -3%
Cc1c(C(=O)O)[nH]c2ccc([N+](=O)[O-])cc12 | 16 | 2% | ? | -2% | 4% | -8%
O=C(Nc1ccc2c(c1)OCCO2)c1ccc2ccccc2n1 | -13 | 3% | -5% | ? | -15% | -23%
O=c1[nH]c2cc3c(cc2cc1CN(CCc1ccccc1)Cc1nnnn1CC1CCCO1)OCO3 (centres undefined) | -18 | 6% | ? | -13% | 56µM* | -8%
